IL-1B inflam inh: blocks inflammasome-driven IL-1 beta release. THP-1 LPS/ATP IL-1B secretion, AlphaLISA, 16 h; active compounds read low. activity change, % at 57.5 µM. 360,000 tested, 4.7% active; in the data active = activity change below about -50%; inconclusive = mostly about -30% to -49%
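THP-1 cells pretreated 1 hr with compounds (up to 57.5 uM final), then stimulated with LPS (250 ng/mL final) plus ATP (1.25 mM final); secreted IL-1B measured by AlphaLISA after 16 hr, decreased signal indicating inhibition.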
Giardia killer: Giardia lamblia killing. Giardia lamblia trophozoite viability. activity change, % at 7.66 µM, hits read low. 340,000 tested, 0.15% active; in the data active = activity change below about -80%; inconclusive = between about -30% and that limit;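 note: parasites exposed to compound for two days anaerobically before the ATP read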
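Giardia trophozoites, 100 cells per well, were exposed to compounds for 48 hrs at 37 deg C under anaerobic conditions; viability was then read as ATP content by bioluminescence after 15-30 min at room temperature.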
TDP1 cell CPT: growth inhibition of DT40 Tdp1-/-;hTDP1 cells with camptothecin (screen for TDP1 inhibitors) | chicken DT40 Tdp1-/-;hTDP1 cells + 20 nM CPT, ATP luminescence, 48 h | Potency, µM (titrated, usually from 46.2 µM), for the others: at the highest dose activity change, negative = growth inhibition, most hits filed as inhibitors | 420,000 tested, 12% active | AID 686979; note: potency is the fitted concentration of half-maximal effect; nearly all actives have a fitted effect of over 55% in size
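Chicken DT40 Tdp1-/- cells stably complemented with human TDP1 were seeded at 400 cells/well in medium containing 20 nM camptothecin, exposed to pin-transferred compounds, and grown at 37 °C for at least 48 hr. Viability was read as ATP luminescence.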
ELG1 repair inh: blocks ELG1-dependent DNA repair in HEK293T cells; HEK293T ELG1-luciferase reporter, luminescence, 16 h; DNA damage induced by 5-fluorouridine; Potency, µM (series often up to 46.1 µM), inactives show top-dose activity change, negative = inhibition, actives largely listed as inhibitors; 330,000 tested, 2.3% active; AID 504467; note: potency is the fitted concentration of half-maximal effect; nearly all actives have a fitted effect of over 55% in size
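DMSO vehicle served as the neutral condition. Each well held 2,000 cells given 5-fluorouridine plus compound; after 16 hr at 37 °C/5% CO2, ONE-Glo was added and luciferase measured 30 min later.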
TDP1 cell noCPT: qHTS for Inhibitors of human tyrosyl-DNA phosphodiesterase 1 (TDP1): qHTS in cells in absence of CPT; Potency, µM (doses to about 46.2 µM), for the others: top-dose activity change, negative = growth inhibition, most hits filed as inhibitors; DT40 Tdp1-/- hTDP1 cells, no CPT, ATP luminescence, 48 h; 420,000 tested, 15% active; note: potency is the fitted concentration of half-maximal effect; nearly all actives have a fitted effect of over 55% in size
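Stably hTDP1-transfected Tdp1-null chicken DT40 cells were treated with library compounds minus camptothecin and grown for at least 48 hr at 37 °C, after which cellular ATP was quantified by luminescence.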
TDP1 block: blocks human tyrosyl-DNA phosphodiesterase 1; AID 485290; recombinant TDP1, AlphaScreen DNA substrate cleavage; Potency, µM (doses to about 130 µM), without a hit: top-dose activity change, negative = inhibition, usual class: inhibitors; Q9NUW8; 350,000 tested, 0.28% active; note: potency is the fitted concentration of half-maximal effect; nearly all actives have a fitted effect of over 40% in size
Target sequence (Q9NUW8 whole entry, looked up): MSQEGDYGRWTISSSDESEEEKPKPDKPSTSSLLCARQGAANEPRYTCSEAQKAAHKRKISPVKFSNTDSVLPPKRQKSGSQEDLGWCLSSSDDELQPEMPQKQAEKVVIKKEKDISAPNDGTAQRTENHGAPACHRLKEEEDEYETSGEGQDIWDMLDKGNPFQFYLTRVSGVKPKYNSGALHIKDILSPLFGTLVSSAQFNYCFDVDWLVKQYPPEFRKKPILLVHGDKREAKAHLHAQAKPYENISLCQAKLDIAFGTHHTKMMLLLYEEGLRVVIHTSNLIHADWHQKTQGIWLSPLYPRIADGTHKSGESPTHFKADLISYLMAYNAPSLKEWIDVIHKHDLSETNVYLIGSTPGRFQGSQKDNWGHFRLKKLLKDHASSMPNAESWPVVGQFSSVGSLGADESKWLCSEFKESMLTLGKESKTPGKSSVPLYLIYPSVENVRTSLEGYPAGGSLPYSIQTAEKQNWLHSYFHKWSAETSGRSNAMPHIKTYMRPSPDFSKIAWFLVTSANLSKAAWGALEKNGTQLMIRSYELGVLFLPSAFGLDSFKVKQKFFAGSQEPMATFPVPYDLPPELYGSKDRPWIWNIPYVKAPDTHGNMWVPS
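Enzyme-compound mixtures sat 15 min at room temperature, followed by a 5 min reaction with 15 nM final substrate and 10 min with AlphaScreen beads. Recombinant human Tdp1 was used at 1 nM final.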
* = called active by the depositor; ! = a repeat was not active; [ ] = remark or other dose. Shown are actives, neighbours in structure and some others; about 19% of the full set was active somewhere. Unless noted, calls come from the whole dose curve; as a rule, active = well fitted curve in the direction sought with a large enough effect; inconclusive = small, poorly fitted or top-dose-only effect, or another doubt; inactive = no such curve, though single readings can be large; an effect the other way counts as inactive or inconclusive. % is set by controls: 0 for no effect and ±100 for the full control effect.

Screening Cc1cccc2c(C(=O)N3CCCCC3)cc(-c3ccccc3)nc12 returned IL-1B inflam inh -14.4, Giardia killer -2.4, TDP1 cell CPT inconclusive, ELG1 repair inh inconclusive and TDP1 cell noCPT inconclusive.
For Cc1ccccc1-c1noc(-c2ccc(NCc3cccnc3)c([N+](=O)[O-])c2)n1 the results were TDP1 cell CPT 4.11µM*, TDP1 cell noCPT 2.31µM* and TDP1 block -2.9%.
`Cc1[nH]nc2c1-c1nc3ccccc3nc1C(C)(C)C2` gave IL-1B inflam inh -22.3, Giardia killer 0.3, TDP1 cell CPT inconclusive, ELG1 repair inh 9.2µM*, TDP1 cell noCPT inconclusive and TDP1 block 8.1%.
COc1cc(/C=C2/SC(=S)NC2=O)ccc1OS(=O)(=O)c1ccc(C)cc1 was read as IL-1B inflam inh -53.0*, Giardia killer 11.1, TDP1 cell CPT inconclusive, ELG1 repair inh inconclusive, TDP1 cell noCPT 14.6µM* and TDP1 block 5.7%.
Screening O=C(Cn1cnc2c(nnn2-c2ccccc2)c1=O)NCC1CCCO1 (centres undefined) returned IL-1B inflam inh 2.0, Giardia killer -7.3, TDP1 cell CPT 2.6%, ELG1 repair inh 4.3%, TDP1 cell noCPT 10.6% and TDP1 block 2.1%.
`Cc1ccccc1N1CCN(C(=O)c2cc(-c3ccccc3)nc3c2cnn3C(C)C)CC1` gave IL-1B inflam inh 8.7, TDP1 cell CPT -10.9% and TDP1 cell noCPT -12.4%.
`COc1cccc(/C=N/NC(=O)c2cccc3ccccc23)c1OC` gave IL-1B inflam inh 22.1, Giardia killer 24.7, TDP1 cell CPT inconclusive and TDP1 cell noCPT inconclusive.
For C/C(=N/NC(=O)c1ccncc1)c1ccccc1 the results were IL-1B inflam inh -0.1, Giardia killer 31.8, TDP1 cell CPT 4.1%, ELG1 repair inh inconclusive and TDP1 cell noCPT -4.7%.
Screening CC[n+]1c(/C=C2\C=C(C)CC(C)(C)C2)sc2ccccc21 returned IL-1B inflam inh -59.9*, Giardia killer -15.9, TDP1 cell CPT 0.651µM*, ELG1 repair inh 9.0%, TDP1 cell noCPT 2.31µM* and TDP1 block 5.1%.
For CCc1ccc(NC(=O)C2CCN(c3cc(C)nc4c(-c5ccc(Cl)cc5)c(C)nn34)CC2)cc1 the results were TDP1 cell CPT -18.4%, TDP1 cell noCPT -7.7% and TDP1 block -3.5%.
COc1cc2ncnc(NCc3ccc(Cl)cc3)c2cc1OC was read as IL-1B inflam inh -2.6, Giardia killer -6.4, TDP1 cell CPT inconclusive, ELG1 repair inh inconclusive, TDP1 cell noCPT inconclusive and TDP1 block -2.7%.
`COc1cc(OC)cc(-n2c(=O)c3ccccc3n(CC(=O)NCCc3ccc(OC)c(OC)c3)c2=O)c1` gave TDP1 cell CPT -11.8%, TDP1 cell noCPT -26.5% and TDP1 block 5.9%.
Screening COc1ccc(COC(=O)C2=C(C)NC(=O)NC2c2ccc(F)cc2)cc1 (centres undefined) returned IL-1B inflam inh -52.4*, Giardia killer -4.9, TDP1 cell CPT inconclusive, ELG1 repair inh inconclusive and TDP1 cell noCPT inconclusive.
Screening Cc1ccc(C)c(OCCCNC2CCCC2)c1C returned IL-1B inflam inh -8.4, Giardia killer 1.7, TDP1 cell CPT 23.1µM*, ELG1 repair inh 5.5%, TDP1 cell noCPT 9.2µM* and TDP1 block -2.7%.
`Cc1cc(C)nc(N2CCC(C(=O)NCc3ccccc3)CC2)n1` gave IL-1B inflam inh 22.3, Giardia killer 8.7, TDP1 cell CPT -1.8%, ELG1 repair inh 12.4%, TDP1 cell noCPT 0.7% and TDP1 block -3.2%.
For CCOC(=O)C1CCCN(C(=O)c2cccc(C(F)(F)F)c2)CC1 (centres undefined) the results were IL-1B inflam inh 29.7, TDP1 cell CPT 4.9% and TDP1 cell noCPT -27.6%.
For COc1ccccc1NC(=O)Cn1c(=O)n(Cc2ccccc2)c(=O)c2sc3ccccc3c21 the results were TDP1 cell CPT -9.6%, TDP1 cell noCPT -11.9% and TDP1 block 0.9%.
Screening Cc1ccccc1Nc1c(-c2ccsc2)nc2c(C)cccn12 returned TDP1 cell CPT 16.4µM*, TDP1 cell noCPT 20.6µM* and TDP1 block 5.0%.
Screening CC(C)CC1C(=O)N(Cc2cn(CCC3OCCO3)nn2)CCS(=O)(=O)N1Cc1ccc(-c2ccncc2)cc1 (centres undefined) returned IL-1B inflam inh -9.7, TDP1 cell CPT inconclusive and TDP1 cell noCPT 23.1µM*.
CCc1ccc(NC(=O)N(Cc2c[nH]c3ccccc23)C2CCCCC2)cc1 was read as TDP1 cell CPT 7.31µM*, TDP1 cell noCPT 6.51µM* and TDP1 block 2.3%.
`Cn1cc(C(=O)N/N=C/C(Br)=C\c2ccccc2)ccc1=O` gave IL-1B inflam inh -98.5*, Giardia killer -3.8, TDP1 cell CPT 2.31µM*, ELG1 repair inh -0.2%, TDP1 cell noCPT 2.91µM* and TDP1 block 2.0%.
CN1CCN(CCCN2c3ccccc3Sc3ccc(Cl)cc32)CC1 was read as IL-1B inflam inh -64.0*!, Giardia killer 3.3, TDP1 cell CPT 4.61µM*!, ELG1 repair inh 3.3%, TDP1 cell noCPT 20.6µM* and TDP1 block 8.4%.
CCCc1nnc(SCC(=O)Nc2cccc(C(F)(F)F)c2)o1 was read as IL-1B inflam inh -6.6, Giardia killer 2.5, TDP1 cell CPT 7.0%, ELG1 repair inh -3.9%, TDP1 cell noCPT 5.3% and TDP1 block 12.5%.
For CCOC(=O)N1CCN(C(=O)CSc2nc3c(cnn3-c3ccc(Cl)cc3)c(=O)[nH]2)CC1 the results were IL-1B inflam inh 17.2, Giardia killer 0.2, TDP1 cell CPT 20.6µM*, ELG1 repair inh inconclusive, TDP1 cell noCPT 25.9µM* and TDP1 block 5.3%.
`Cc1occc1C(=O)N(C)Cc1nc(-c2ccc(Cl)cc2)no1` gave IL-1B inflam inh 31.6, Giardia killer -8.0, TDP1 cell CPT 25.9µM*, ELG1 repair inh inconclusive and TDP1 cell noCPT 20.6µM*.
Screening Cc1cc(-c2nnc(SCC(=O)NC3CC3)n2C(C)C)cs1 returned IL-1B inflam inh 7.2, Giardia killer 2.2, TDP1 cell CPT 1.3%, ELG1 repair inh -1.5%, TDP1 cell noCPT 16.5% and TDP1 block 1.5%.

Source: PubChem BioAssay (National Center for Advancing Translational Sciences (NCATS))
